# Source: PubChem
# Most compounds without a hit are left out; they make up all but 3.8% or so of the library.
# tim23-1 inh – inhibits growth of tim23-1 mutant yeast; S. cerevisiae tim23-1 growth, BacTiter-Glo luminescence, 24 h; inhibition, % at 20 µM; actives 1.3% (n = 330,000);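 active = growth inhibition of the mutant yeast at or above 50%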;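 also: temperature-sensitive mutant grown at 25 °C; plate controls were DMSO-treated mutant yeast for no effect and medium wells lacking yeast for full effect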
# tim10-1 inh – inhibits growth of tim10-1 mutant yeast. S. cerevisiae tim10-1 ts strain growth, BacTiter-Glo, 24 h. inhibition, % at 20 µM. actives 2.2% (n = 330,000);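 active = inhibition of at least 40%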;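 also: mutant grown at 25 °C; 0% = DMSO wells with yeast and 100% = wells holding no yeast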
# B2AR ag – activates human beta-2 adrenergic receptor causing internalization; actives 0.43% (n = 340,000); Am2.2-beta2AR cells, FAP receptor internalization, flow cytometry; P07550; response, % (test concentration not listed);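 active = response above a set limit, near 3 SD of response in nonfluorescent compounds, cut at about 42% in these data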
# Target sequence (P07550 whole entry, looked up): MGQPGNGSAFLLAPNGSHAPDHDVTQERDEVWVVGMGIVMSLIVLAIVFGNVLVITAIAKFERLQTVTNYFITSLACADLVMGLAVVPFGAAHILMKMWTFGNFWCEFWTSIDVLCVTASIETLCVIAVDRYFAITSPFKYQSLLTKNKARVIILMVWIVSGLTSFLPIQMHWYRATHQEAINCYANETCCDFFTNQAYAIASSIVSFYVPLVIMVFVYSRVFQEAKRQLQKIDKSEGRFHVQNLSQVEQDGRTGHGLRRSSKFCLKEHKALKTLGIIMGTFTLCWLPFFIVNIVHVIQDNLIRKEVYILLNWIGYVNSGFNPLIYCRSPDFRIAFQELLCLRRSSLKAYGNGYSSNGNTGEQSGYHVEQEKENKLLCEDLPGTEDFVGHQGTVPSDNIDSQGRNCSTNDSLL
# PfHsp90 yeast 2 – inhibits growth of yeast expressing Plasmodium falciparum Hsp90; S. cerevisiae expressing PfHsp90, BacTiter-Glo ATP, 48 h; yeast lacking PDR1 and PDR3 efflux regulators; inhibition, % at 9.4 µM; actives 0.32% (n = 310,000); AID 504621;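 active = every replicate shows inhibition above about 80%, whatever the replicate mean, limit read from the data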;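 also: 0% = DMSO neutral controls and 100% = 20 µM radicicol positive controls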
# TIM10 inh – TIM10 yeast growth inhibition | actives 1.4% (n = 330,000) | S. cerevisiae TIM10 strain growth, BacTiter-Glo luminescence, 24 h | inhibition, % at 10 µM | AID 463195;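 active = inhibition of 40% or more at the single tested concentration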;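 also: wild-type TIM10 isogenic control strain grown at permissive 25 °C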
# tim10-1 conf – tim10-1 yeast growth inhibition, confirmed | shares compounds with tim10-1 inh | S. cerevisiae tim10-1 ts strain growth, BacTiter-Glo, 24 h | inhibition, % at 20 µM | actives 56% (n = 7,400) | AID 463213;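 active = inhibition of yeast growth at or above a set limit in either of two repeat tests at 20 µM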;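 also: tim10-1 mutant grown at permissive 25 °C to find synthetic lethal compounds; 0% = DMSO yeast wells and 100% = medium wells without yeast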
# * marks the source's active call; other numbers are inactive results; x = no result given.
SMILES,tim23-1 inh,tim10-1 inh,B2AR ag,PfHsp90 yeast 2,TIM10 inh,tim10-1 conf
C/C(=N/NC(=O)c1ccc(Br)o1)c1cccc(NC(=O)c2ccc(F)cc2)c1,40,49*,4,x,29,40*
Cc1ccc2[nH]cc(CCNC(=O)c3cccs3)c2c1,12,-2,0,-10,0,x
CCCOc1ccc(N2C(=O)CC(SCCN)C2=O)cc1 (stereo not given),9,42*,-8,-20,6,24
Cc1cc(NC(=O)c2cc(-c3ccncc3)nc3c(C)cccc23)no1,31,27,-9,x,7,x
Cc1ccc(S(=O)(=O)N2CCC(C(=O)Nc3ncccc3O)CC2)cc1,12,10,-2,16,-1,x
CCCC(C(=O)Nc1ccc(S(=O)(=O)Nc2nccs2)cc1)c1ccccc1 (stereo not given),-12,-1,5,x,2,x
CN(C)CCCN(C(=O)c1ccc(S(=O)(=O)N(C)C)cc1)c1nc2ccc(F)cc2s1,-1,14,-1,19,12,x
Cc1ccc(C)c(OCCC(=O)OCC(=O)N2CCN(S(=O)(=O)c3ccc(Cl)cc3)CC2)c1,28,45*,4,11,33,29*
O=C1N=c2ccccc2=C1c1c(O)n(-c2cccc(F)c2)[nH]c1=O,x,x,7,17,x,x
CCC(=O)Nc1ccc(C(=O)OCc2ccccc2)cc1,32,41*,2,x,35,36*
O=C(Nc1cccc(C(F)(F)F)c1)N1CCC(c2nc(-c3ccc(F)cc3)no2)CC1,30,42*,7,x,7,39*
COc1ncccc1C(=O)NC1CCCc2c1cnn2-c1cc(C)cc(C)c1 (stereo not given),21,48*,7,-9,21,8
CCCOc1ccc(NC(=O)CC2C(=O)N(CC)C(=S)N2Cc2cccs2)cc1 (stereo not given),10,50*,-5,25,14,35*
C/C(=N/NC(=O)c1ccc(C(C)(C)C)cc1)c1ccccn1,41,47*,17,-18,4,15
COc1cc(OC)cc(C(=O)NNC(=S)Nc2ccc(S(N)(=O)=O)cc2)c1,-1,-6,4,-4,19,x
CC(C)NC(=S)N/N=C1\CCCCc2ccccc21,35,57*,-5,-12,34,38*
C/C(=N\NC(=O)CNc1cccc(C)c1)c1ccc(Br)s1,40,40*,-6,24,34,22
CCS(=O)(=O)N1Cc2ccccc2CC1C(=O)NCC12CC3CC(CC(C3)C1)C2 (stereo not given),35,40*,-12,-23,26,29
O=C(Cc1ccc(NC(=O)C2CCN(C(=O)C3CCCC3)CC2)cc1)Nc1cccc(C(=O)N2CCCCC2)c1,x,x,7,-4,x,x
CCS(=O)(=O)Nc1ccc(-c2cc(-c3ccccc3)c3cc(C)ccc3n2)cc1,x,x,19,69,x,x
CCn1c(SCc2nc3ccccc3c(=O)[nH]2)nc2ccccc21,21,44*,0,2,12,24
O=C(C[C@H]1C/C=C\C[C@H](NC(=O)OCC2c3ccccc3-c3ccccc32)C(=O)OC[C@@H]2CCCN2C1=O)NCCO,11,-3,-1,2,5,x
COc1cccc(NC(=S)NC(=O)c2cncc(Br)c2)c1,45,47*,-6,-12,37,7
CCOC(=O)C1CCCN(C(=O)c2sc3nc(-c4ccccc4)cn3c2C)C1 (stereo not given),30,7,-7,12,22,x
CC(=O)C1=C(C)NC(SCC(=O)c2ccc(Cl)cc2)=C(C#N)C1c1ccco1 (stereo not given),36,9,32,-7,26,x
SMILES,tim23-1 inh,tim10-1 inh,B2AR ag,PfHsp90 yeast 2,TIM10 inh,tim10-1 conf
Cc1cc(Cl)c2oc(C(=O)N(CCO)Cc3ccccc3)c(C)c2c1,32,-9,-62,-1,-5,x
O=C1C=C(c2cccc(Cl)c2)C[C@@H](c2ccc3c(c2)OCO3)C1,26,-11,7,-54,-1,x
C=C1CCC[C@]2(C)C[C@H]3OC(=O)C(CNCCN(CC)CC)[C@H]3CC12 (stereo not given in full),30,52*,-2,-3,18,48*
COc1ccc(C2C=C(C34CC5CC(CC(C5)C3)C4)NC(=S)N2)cc1OC (stereo not given),40,56*,8,-36,8,17
CCN(c1ccc(C(=O)CN2C(=O)NC3(CCOc4ccccc43)C2=O)cc1)S(C)(=O)=O (stereo not given),8,1,4,x,1,x
S=C(Nc1ccc(Cl)cc1)N(CCCN1CCOCC1)Cc1cccs1,17,41*,0,-3,-15,8
Cc1cccc(Sc2ccc([N+](=O)[O-])cc2[N+](=O)[O-])n1,46,44*,-1,-18,23,28
Cc1ccc(C(=O)COC(=O)C2CC(=O)N(c3nc(-c4ccccc4)cs3)C2)cc1 (stereo not given),11,40*,8,-14,31,29
COc1ccc(CCN2CC(C(=O)OCc3ccccc3Cl)CC2=O)cc1OC (stereo not given),x,x,0,-22,x,x
COc1ccccc1C1CC(=O)Oc2cc(C)cc(C)c21 (stereo not given),42,17,-1,3,1,x
CCOC(=O)/C=C/C(=O)Nc1nccs1,34,43*,13,19,32,40*
COc1ccccc1NC(=O)c1ccc(COc2ccccc2OC)o1,25,41*,16,2,25,3
COc1ccc(N(CCCN2C(=O)c3cccc4cccc(c34)C2=O)C(=O)c2ccncc2)cc1,30,25,-9,-12,15,x
COc1ccc(OC)c(C2(O)CSC(=Nc3cccnc3)N2Cc2ccco2)c1 (stereo not given),18,11,13,2,27,x
Cn1cccc1C(=O)NC(=O)COC(=O)c1ccc(S(C)(=O)=O)c([N+](=O)[O-])c1,40,41*,16,-5,35,33*
O=C(O)CCCc1ccc2ccc3cccc4ccc1c2c34,42,43*,1,-23,19,25
CCOC(=O)C1=C(N)Oc2cc(O)ccc2C1c1cccc([N+](=O)[O-])c1 (stereo not given),44,46*,-6,-10,38,30
CCn1c(C)nc2cc(NC(=O)Nc3cccc(C(C)=O)c3)ccc21,4,16,-3,-15,7,x
CCOC(=O)c1cn[nH]c1NC(=S)Nc1ccc(Cl)cc1,20,41*,19,x,40,-27
COc1ccc(-n2nnnc2SCC(=O)Nc2ccccc2F)cc1,18,16,-5,17,-5,x
Cc1ccc(NS(=O)(=O)c2ccc(NC(=O)c3ccccc3C(=O)O)cc2)c(C)c1,23,18,-2,-8,6,x
COc1cccc(CN2CCN(C(=O)c3ccc(-c4ccccc4)cc3)CC2)c1OC,31,44*,4,0,39,27
Cc1cccc(NC(=O)C2CCCN(c3ncnc4c3nc3n4CCCCC3)C2)n1 (stereo not given),32,22,0,-2,16,x
Cc1cc(C)n(CCc2nc(-c3ccc(F)cc3)cs2)n1,30,45*,7,-2,37,38*
